PubChem BioAssay (EPA / NIEHS)
Active and inactive are the calls of the source. Rule for the calls: active = hit-call score of the fitted dose curve at least 0.9, where 1 is the maximum; inactive = score below 0.9.

Legend:
Details in all cases: mRNA level, 48 h; actives raise or lower the signal
[1] = read-out: Alkaline Phosphatase, Placental (ALPP) gene, ALPP (gene 250); assay: LTEA_HepaRG_ALPP: Life Technologies and Expression Analysis (LTEA) Assay for Alkaline Phosphatase, Placental (ALPP) gene using HepaRG (AID 2283468)
In short: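 Differentiated human HepaRG cells were plated and cultured 48 h, then exposed in duplicate for 48 h in serum-free induction medium to eight half-log concentrations from 100 uM in 0.5% DMSO. ALPP mRNA was measured by TaqMan qRT-PCR, normalized to ACTB, GAPDH, POLR2A.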

[2] = read-out: Bcl-2 (BAD) gene, BAD (gene 572); assay: LTEA_HepaRG_BAD: Life Technologies and Expression Analysis (LTEA) Assay for Bcl-2 (BAD) gene using HepaRG (AID 2283469)
In short: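 Differentiated HepaRG cells were exposed in duplicate in 0.5% DMSO for 48 h to eight-point half-log concentrations up to 100 uM. BAD mRNA was measured by Fluidigm TaqMan qRT-PCR, normalized to ACTB, GAPDH and POLR2A, and fitted bidirectionally against DMSO.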

[3] = read-out: Bcl-2 (BAX) gene, BAX (gene 581); assay: LTEA_HepaRG_BAX: Life Technologies and Expression Analysis (LTEA) Assay for Bcl-2 (BAX) gene using HepaRG (AID 2283470)
In short: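 Concentration-response endpoint fitted in both directions relative to 0.5% DMSO vehicle. Human HepaRG cultures receive test chemicals for 48 h at up to 100 uM; BAX mRNA is quantified by qRT-PCR against housekeeping genes.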

[4] = read-out: adenosine kinase (ADK) gene, ADK (gene 132); assay: LTEA_HepaRG_ADK: Life Technologies and Expression Analysis (LTEA) Assay for adenosine kinase (ADK) gene using HepaRG (AID 2283471)
In short: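 HepaRG (human liver), 48 h chemical exposure, 8-pt half-log series, top 100 uM, 0.5% DMSO vehicle. Readout: ADK mRNA by qRT-PCR vs housekeeping genes; bidirectional curve fit relative to DMSO baseline.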

[5] = read-out: Alpha-fetoprotein (AFP) gene, AFP (gene 174); assay: LTEA_HepaRG_AFP: Life Technologies and Expression Analysis (LTEA) Assay for Alpha-fetoprotein (AFP) gene using HepaRG (AID 2283472)
In short: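 After a 48 h plating period, cells are moved to serum-free induction medium and dosed in duplicate (100 uM maximum, half-log dilutions, 0.5% DMSO) for another 48 h. Total RNA goes to TaqMan qRT-PCR; AFP signal is housekeeping-normalized.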

BCL2L11 (gene 10018) = assay: LTEA_HepaRG_BCL2L11: Life Technologies and Expression Analysis (LTEA) Assay for Bcl-2 (BCL2L11) gene using HepaRG (AID 2283473)
In short: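 Differentiated human HepaRG cells in serum-free induction medium were exposed in duplicate for 48 h to eight concentrations (top 100 uM, half-log steps, 0.5% DMSO). BCL2L11 mRNA was quantified by TaqMan qRT-PCR, normalized to ACTB/GAPDH/POLR2A, bidirectional fit versus DMSO.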

[6] = read-out: Apolipoprotein A-V (APOA5) gene, APOA5 (gene 116519); assay: LTEA_HepaRG_APOA5: Life Technologies and Expression Analysis (LTEA) Assay for Apolipoprotein A-V (APOA5) gene using HepaRG (AID 2283474)
In short: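 Differentiated human HepaRG cells were exposed in duplicate for 48 h to eight half-log concentrations from 100 uM in 0.5% DMSO. APOA5 mRNA was quantified by TaqMan qRT-PCR, normalized to ACTB, GAPDH and POLR2A, and fitted bidirectionally against DMSO.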

[7] = read-out: Apoptosis regulator Bcl-2 (Homo sapiens) (UniProt P10415); assay: LTEA_HepaRG_BCL2: Life Technologies and Expression Analysis (LTEA) Assay for Bcl-2 gene using HepaRG (AID 2283475)
In short: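 Expression change of BCL2 mRNA in HepaRG after 48 h dosing, quantified by TaqMan qRT-PCR against three endogenous controls. Concentration-response used eight points up to 100 uM, vehicle 0.5% DMSO.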

[8] = read-out: Bcl-2 (BID) gene, BID (gene 637); assay: LTEA_HepaRG_BID: Life Technologies and Expression Analysis (LTEA) Assay for Bcl-2 (BID) gene using HepaRG (AID 2283476)
In short: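 Gain or loss of BID expression is fitted relative to 0.5% DMSO vehicle. Human HepaRG liver cells received a 48 h chemical exposure over an eight-point concentration range.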

Caspase-3 (Homo sapiens) = Caspase-3 (Homo sapiens) (UniProt P42574); assay: LTEA_HepaRG_CASP3: Life Technologies and Expression Analysis (LTEA) Assay for cysteine-aspartic acid protease (CASP3) using HepaRG (AID 2283477)
In short: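 Differentiated human HepaRG cells in serum-free induction medium were exposed 48 h to 8-point half-log concentrations from 100 uM (0.5% DMSO vehicle). CASP3 mRNA was measured by qRT-PCR, normalised to ACTB, GAPDH and POLR2A, with bidirectional fitting against DMSO.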

Sequence of Caspase-3 (Homo sapiens) (P42574 whole entry, looked up): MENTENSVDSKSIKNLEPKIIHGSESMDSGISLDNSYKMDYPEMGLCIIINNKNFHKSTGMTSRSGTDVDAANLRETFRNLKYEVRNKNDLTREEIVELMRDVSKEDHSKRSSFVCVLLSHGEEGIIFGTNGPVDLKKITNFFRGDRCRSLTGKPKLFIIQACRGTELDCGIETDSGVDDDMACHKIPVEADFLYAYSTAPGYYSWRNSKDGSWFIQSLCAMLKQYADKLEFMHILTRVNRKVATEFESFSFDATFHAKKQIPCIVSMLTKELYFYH
Sequence of Apoptosis regulator Bcl-2 (Homo sapiens) (P10415 whole entry, looked up): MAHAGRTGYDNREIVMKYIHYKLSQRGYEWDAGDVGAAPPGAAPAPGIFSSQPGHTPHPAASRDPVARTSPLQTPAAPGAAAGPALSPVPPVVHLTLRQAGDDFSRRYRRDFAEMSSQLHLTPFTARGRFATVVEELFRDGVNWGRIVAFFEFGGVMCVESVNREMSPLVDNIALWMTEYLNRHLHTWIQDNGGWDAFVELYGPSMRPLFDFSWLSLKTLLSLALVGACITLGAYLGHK

Compound	outcome [1]	outcome [2]	outcome [3]	outcome [4]	outcome [5]	outcome (BCL2L11 (gene 10018))	outcome [6]	outcome [7]	outcome [8]	outcome (Caspase-3 (Homo sapiens))	AC50 [1]	AC50 [3]	AC50 [4]	AC50 [5]	AC50 (BCL2L11 (gene 10018))	AC50 [6]	AC50 [7]	AC50 (Caspase-3 (Homo sapiens))
Cc1ccc(N(C)C)cc1	inactive	inactive	inactive	inactive	inactive	inactive	inactive	inactive	inactive	inactive								
FC(F)(F)C(F)(F)C(F)(F)C(F)(F)C(F)(F)C(F)(F)CCI	inactive	inactive	inactive	inactive	inactive	inactive	inactive	inactive	inactive	inactive								
COc1ccc(S(=O)(=O)N2C(=O)[C@@](c3ccccc3OC)(N3C[C@H](O)C[C@H]3C(=O)N(C)C)c3cc(Cl)ccc32)c(OC)c1		inactive							inactive		29.5 µM (active)	19 µM (active)	12.1 µM (active)	29.4 µM (active)	63.4 µM (active)	38.5 µM (active)	50 µM (active)	12.2 µM (active)
CC(=O)C(C)=CC1C(C)=CCCC1(C)C (centres undefined)	inactive	inactive	inactive	inactive	inactive	inactive	inactive	inactive	inactive	inactive								
CN1CCN(Cc2cc(-c3ccc4[nH]c(=O)oc4c3)co2)[C@@H](c2ccc(F)cc2)C1		inactive	inactive	inactive		inactive	inactive	inactive	inactive	inactive	50 µM (active)			90.1 µM (active)				
CCCCCCCC=O	inactive	inactive	inactive	inactive	inactive	inactive	inactive	inactive	inactive	inactive								
COc1ccc2c(c1)c(CC(=O)O)c(C)n2C(=O)c1ccc(Cl)cc1	inactive	inactive	inactive	inactive	inactive	inactive	inactive	inactive	inactive	inactive								
Cc1ccc(C(C)C)c(O)c1	inactive	inactive	inactive	inactive	inactive	inactive	inactive	inactive	inactive	inactive								
C1CCC(SSC2CCCCC2)CC1	inactive	inactive	inactive	inactive	inactive	inactive	inactive	inactive	inactive	inactive								
c1cc(-c2ccncc2)ccn1	inactive	inactive	inactive	inactive	inactive	inactive	inactive	inactive	inactive	inactive								
C=CCc1ccc(O)c(OC)c1	inactive	inactive	inactive	inactive	inactive	inactive	inactive	inactive	inactive	inactive								
O=[N+]([O-])C(CO)(CO)CO	inactive	inactive	inactive	inactive	inactive	inactive	inactive	inactive	inactive	inactive								
Cc1nc(-c2ccc3c(c2)CCN(CCC2CCC(NC(=O)/C=C/c4ccc(F)cc4)CC2)CC3)no1 (centres undefined)	inactive	inactive	inactive	inactive	inactive	inactive	inactive	inactive	inactive	inactive								
CCCCCCCCCCC	inactive	inactive	inactive	inactive	inactive	inactive	inactive	inactive	inactive									
Cc1cc(=O)[nH]c(=S)[nH]1	inactive	inactive	inactive	inactive	inactive	inactive	inactive	inactive	inactive	inactive								
Cc1cccc(C)c1O	inactive	inactive	inactive	inactive	inactive	inactive	inactive	inactive	inactive	inactive								
CCCCCCCCCCO	inactive	inactive	inactive	inactive	inactive	inactive	inactive	inactive	inactive	inactive								
CC(CO)OC(C)CO (centres undefined) (tested in a mixture with another compound)	inactive	inactive	inactive	inactive	inactive	inactive	inactive	inactive	inactive	inactive								
CC=Cc1ccc(O)c(OC)c1	inactive	inactive	inactive	inactive	inactive	inactive	inactive	inactive	inactive	inactive								
Cc1oc(-c2ccccc2)nc1CCOc1cccc2c1ccn2CCC(=O)O		inactive		inactive					inactive	inactive	63 µM (active)	50 µM (active)		80.8 µM (active)	14.1 µM (active)	80.7 µM (active)	86.3 µM (active)	
CCCCc1ccc2c(n1)[C@@H](c1ccc(OC)cc1C[C@H](C)C(=O)O)[C@H](C(=O)O)[C@H]2c1ccc2c(c1)OCO2	inactive	inactive	inactive	inactive	inactive	inactive	inactive	inactive	inactive	inactive								
